In PubChem BioAssay:
A number with no mark means an inactive call. For some assays here: Results with a measured potency or affinity are listed apart. The source made the active and inactive calls. Unless noted, no rule for the calls is given here.

Experiments:
[1] = antimalarial activity against Dd2 strain (AID 2302;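 active = growth inhibition above 50% at the single 2 µM test dose, taken to imply half-maximal potency below 2 µM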;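 also: 0% = DMSO untreated growth and 100% = chloroquine plus artemisinin killed control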); conditions: P. falciparum Dd2 in RBCs, LDH growth readout, 72 h; at 2 µM; hits give high values
[2] = human hepatoma cell viability loss – ATP luminescence, cytotoxicity control for P. falciparum antimalarial project, primary screen (AID 2303;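 active = inhibition above 50%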;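 also: 0% = DMSO wells and 100% = digitonin-killed cells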); conditions: HepG2 viability, 24-48 h, at 10 µM, hits give high values
[3] = target: L-lactate dehydrogenase (Plasmodium falciparum (isolate CDC / Honduras)) (UniProt Q27743); test: PfLDH activity inhibition – cell lysate, 3D7 strain, counter-screen for P. falciparum growth inhibition project (AID 2304);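 also: 0% = vehicle and 100% = reference inhibitor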; conditions: P. falciparum 3D7 crude extract, LDH APAD/NBT absorbance; at 2 µM; hits give high values
Chain of L-lactate dehydrogenase (Plasmodium falciparum (isolate CDC / Honduras)) (Q27743 whole entry, looked up): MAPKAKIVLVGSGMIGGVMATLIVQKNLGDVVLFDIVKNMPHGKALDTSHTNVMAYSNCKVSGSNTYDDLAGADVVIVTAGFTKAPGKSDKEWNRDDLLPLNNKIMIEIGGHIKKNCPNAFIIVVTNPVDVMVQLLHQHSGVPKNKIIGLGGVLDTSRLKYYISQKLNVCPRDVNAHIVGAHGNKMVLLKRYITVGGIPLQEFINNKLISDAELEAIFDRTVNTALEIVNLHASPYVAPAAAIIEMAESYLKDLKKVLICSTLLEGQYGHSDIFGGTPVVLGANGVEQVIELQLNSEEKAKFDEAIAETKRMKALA

[4] = inhibition of 3D7 malaria parasite growth – strain 3D7 (AID 2306);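 also: 0% = DMSO wells and 100% = chloroquine plus artemisinin control wells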; conditions: P. falciparum 3D7 erythrocytic growth, LDH absorbance, 72 h; at 2 µM; hits give high values
[5] = target: Calcium-dependent protein kinase 1 (Plasmodium falciparum (isolate 3D7)) (UniProt P62344); test: PfCDPK1 kinase inhibitors, biochemical, TCAMS library (AID 1159585; cut-off not given, nearly all actives have IC50 up to about 0.98 µM;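 also: inhibitors leave more ATP so luminescence rises with inhibition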); conditions: recombinant PfCDPK1, Kinase-Glo ATP depletion luminescence
Chain of Calcium-dependent protein kinase 1 (Plasmodium falciparum (isolate 3D7)) (P62344 whole entry, looked up): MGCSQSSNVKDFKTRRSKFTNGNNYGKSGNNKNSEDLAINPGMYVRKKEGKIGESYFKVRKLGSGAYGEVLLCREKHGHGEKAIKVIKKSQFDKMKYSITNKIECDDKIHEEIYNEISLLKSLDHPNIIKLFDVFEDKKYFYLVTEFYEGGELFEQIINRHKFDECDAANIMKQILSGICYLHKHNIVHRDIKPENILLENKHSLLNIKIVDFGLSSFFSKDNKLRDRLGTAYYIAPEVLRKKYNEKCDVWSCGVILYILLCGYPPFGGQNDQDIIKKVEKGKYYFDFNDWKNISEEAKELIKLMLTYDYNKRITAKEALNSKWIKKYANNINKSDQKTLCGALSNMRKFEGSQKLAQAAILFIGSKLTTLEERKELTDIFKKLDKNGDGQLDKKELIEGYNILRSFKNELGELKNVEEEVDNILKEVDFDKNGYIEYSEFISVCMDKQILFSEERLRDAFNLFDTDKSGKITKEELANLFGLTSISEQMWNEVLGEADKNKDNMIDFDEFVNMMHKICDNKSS

[6] = target: Plasmodium falciparum protein kinase 6 (PK6, PF3D7_1337100) (UniProt Q8IDW1); test: PfPK6 kinase inhibitors, biochemical, TCAMS library (AID 1159586); conditions: recombinant PfPK6, Kinase-Glo ATP depletion luminescence
Chain of Plasmodium falciparum protein kinase 6 (PK6, PF3D7_1337100) (Q8IDW1 1-305): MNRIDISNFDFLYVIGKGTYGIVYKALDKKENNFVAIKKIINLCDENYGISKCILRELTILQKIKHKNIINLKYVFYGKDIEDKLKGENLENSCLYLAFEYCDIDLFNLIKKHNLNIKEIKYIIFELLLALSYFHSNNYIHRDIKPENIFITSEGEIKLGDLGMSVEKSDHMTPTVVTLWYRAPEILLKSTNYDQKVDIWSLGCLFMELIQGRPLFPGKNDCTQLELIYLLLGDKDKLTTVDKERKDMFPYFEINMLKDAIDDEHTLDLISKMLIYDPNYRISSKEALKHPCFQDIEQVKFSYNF

[7] = target: Protein kinase 7 (PK7), Plasmodium falciparum 3D7 (PF3D7_0213400) (UniProt Q7YTF7); test: inhibition of Plasmodium PK7 catalytic activity – biochemical, TCAMS antimalarial set, Kinase-Glo luminescence (AID 1159587); conditions: recombinant PfPK7, Kinase-Glo ATP depletion luminescence
Chain of Protein kinase 7 (PK7), Plasmodium falciparum 3D7 (PF3D7_0213400) (Q7YTF7 1-343): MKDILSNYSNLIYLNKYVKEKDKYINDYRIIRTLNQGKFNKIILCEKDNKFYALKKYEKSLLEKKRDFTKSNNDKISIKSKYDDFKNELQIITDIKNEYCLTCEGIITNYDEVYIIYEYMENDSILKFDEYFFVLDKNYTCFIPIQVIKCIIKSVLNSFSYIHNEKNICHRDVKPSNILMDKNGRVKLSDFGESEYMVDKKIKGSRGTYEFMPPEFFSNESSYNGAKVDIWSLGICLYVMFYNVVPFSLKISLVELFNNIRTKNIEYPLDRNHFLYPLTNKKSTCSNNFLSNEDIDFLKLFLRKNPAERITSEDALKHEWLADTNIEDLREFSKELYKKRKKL

[8] = target: Calcium-dependent protein kinase 4 (Plasmodium falciparum (isolate 3D7)) (UniProt Q8IBS5); test: PfCDPK4 kinase inhibitors, biochemical, TCAMS library (AID 1159588; cut-off not given, nearly all actives have IC50 up to about 0.91 µM); conditions: recombinant PfCDPK4, Kinase-Glo ATP depletion luminescence
Chain of Calcium-dependent protein kinase 4 (Plasmodium falciparum (isolate 3D7)) (Q8IBS5 whole entry, looked up): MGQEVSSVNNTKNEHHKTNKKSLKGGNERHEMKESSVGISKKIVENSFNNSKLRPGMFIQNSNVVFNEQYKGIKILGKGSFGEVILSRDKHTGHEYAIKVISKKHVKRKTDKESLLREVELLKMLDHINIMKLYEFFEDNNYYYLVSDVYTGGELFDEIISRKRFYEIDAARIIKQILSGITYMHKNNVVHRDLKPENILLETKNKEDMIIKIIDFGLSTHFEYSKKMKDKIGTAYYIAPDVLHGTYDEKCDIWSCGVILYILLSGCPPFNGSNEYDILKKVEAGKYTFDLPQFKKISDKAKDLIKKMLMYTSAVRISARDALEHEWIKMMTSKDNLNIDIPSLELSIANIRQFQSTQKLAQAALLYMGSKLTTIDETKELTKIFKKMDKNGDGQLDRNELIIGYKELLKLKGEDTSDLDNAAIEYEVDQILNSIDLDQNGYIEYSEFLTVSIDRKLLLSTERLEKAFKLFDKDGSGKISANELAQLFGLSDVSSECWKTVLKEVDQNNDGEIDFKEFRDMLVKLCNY

| Structure (SMILES) | growth inhibition [1] | inhibition [2] | inhibition [3] [%] | growth inhibition [4] | outcome [5] | outcome [6] | outcome [7] | outcome [8] |
| --- | --- | --- | --- | --- | --- | --- | --- | --- |
| CN1CCCC(CN2CCN(Cc3cccc(-c4ccc(-c5nc6ccccc6[nH]5)s4)c3)CC2)C1 (stereo not given) | 99% (active) | 52% (active) | -6 | 99% (active) | inactive | inactive | inactive | inactive |
| COc1cc2[nH]c(-c3ccc(O)cc3)c(C)c(=O)c2c(OC)c1OC | 94% (active) | 1% | 0 | 100% (active) | inactive | inactive | inactive | inactive |
| Cc1ccc(S(=O)(=O)NC2=NC(C)(C)N(OCc3ccc(Cl)c(Cl)c3)C(N)=N2)cc1 | -3% | -5% | 3 | 88% (active) | inactive | inactive | inactive | inactive |
| CC(C)(C)OC(=O)Cn1cnc2cc(NC(=O)c3cc([N+](=O)[O-])cc([N+](=O)[O-])c3)ccc21 | 97% (active) | 11% | 5 | 100% (active) | inactive | inactive | inactive | inactive |
| COc1ccc(NC(=O)Nc2nc3ccccc3s2)cc1N1CCN(C)CC1 | 22% | 6% | -1 | 95% (active) | inactive | inactive | inactive | inactive |
| COc1ccc(-c2cnc3[nH]cc(-c4ccc(CCC(=O)O)cc4)c3c2)cn1 | 95% (active) | 25% | -5 | 98% (active) | inactive | inactive | inactive | inactive |
| O=C1COc2cc(Cl)c(CNC3CCN(CCc4ccnc5c(F)cc(F)cc45)CC3)nc2N1 | 49% | 96% (active) | -2 | 98% (active) | inactive | inactive | inactive | inactive |
| CCN(CC)CCN(Cc1ccc(-c2ccc(C(F)(F)F)cc2)cc1)C(=O)c1c[nH]c2ccc(Br)cc12 | 74% (active) | 80% (active) | -4 | 90% (active) | inactive | inactive | inactive | inactive |
| COc1ccc(-c2cnc(N)c(-c3nc4ccc(Br)cc4[nH]3)c2)cc1 | 3% | 42% | 2 | 100% (active) | inactive | inactive | inactive | inactive |
| Cc1cccc2[nH]c(-c3cccc(-c4ccc(NC(=O)Nc5cccc(C#N)c5)cc4)c3)nc12 | 91% (active) | 50% (active) | 6 | 101% (active) | inactive | inactive | inactive | inactive |
| Cc1cccc2[nH]c(-c3ccc(-c4cccc(CN5CCC(CCN6CCCCC6)CC5)c4)s3)nc12 | 100% (active) | 99% (active) | -3 | 101% (active) | inactive | inactive | inactive | inactive |
| Cc1ccc2nc(-c3cc(-c4cccc(C#N)c4)cnc3N)[nH]c2c1 | 99% (active) | 40% | 1 | 100% (active) | inactive | inactive | inactive | inactive |
| COc1cc(C2=NN(S(=O)(=O)c3c(C)cc(C)cc3C)CCCC2)ccc1Cl | 76% (active) | 9% | 1 | 85% (active) | inactive | inactive | inactive | inactive |
| COC(=O)C1=CNC=C(C(=O)OC)C1c1ccc(Cl)c([N+](=O)[O-])c1 | 79% (active) | -1% | -4 | 93% (active) | inactive | inactive | inactive | inactive |
| N#Cc1ccc2c(c1)CN(CCC1CCC(NC(=O)c3cc4ccccc4cc3N)CC1)CC2 (stereo not given) | 52% (active) | 5% | -8 | 80% (active) | inactive | inactive | inactive | inactive |
| O=C(Nc1ccc(F)cc1F)NC1CCN(CCCCCNC(=O)[C@@H]2C[C@H]2c2ccc(Cl)c(Cl)c2)CC1 | 32% | 41% | 1 | 100% (active) | inactive | inactive | inactive | inactive |
| COc1ccc2nccc(NC(=O)N3CCC(NCc4cc5c(F)ccc(F)c5[nH]4)CC3)c2n1 | 40% | 6% | -2 | 99% (active) | inactive | inactive | inactive | inactive |
| Cc1cc(Nc2ccncc2)n2nc(C)c(-c3ccc(Cl)cc3)c2n1 | 99% (active) | -9% | 2 | 101% (active) | inactive | inactive | inactive | inactive |
| COc1ccc2nccc([C@@H](O)CN3CCC(NC(=O)/C=C/c4cccc(-c5ccccc5)c4)CC3)c2c1 | 83% (active) | 12% | -5 | 98% (active) | inactive | inactive | inactive | inactive |
| C=CCOC(=O)N1CCC(CNCc2ccc(-c3cccc(-c4nc5c(C)cccc5[nH]4)c3)cc2)C1 (stereo not given) | 99% (active) | 25% | -5 | 102% (active) | inactive | inactive | inactive | inactive |

| Structure (SMILES) | growth inhibition [1] | inhibition [2] | inhibition [3] [%] | growth inhibition [4] | outcome [5] | outcome [6] | outcome [7] | outcome [8] |
| --- | --- | --- | --- | --- | --- | --- | --- | --- |
| C(=NNc1ccnc2ccccc12)c1ccncc1 | 27% | 7% | -2 | 95% (active) | inactive | inactive | inactive | inactive |
| CC(C)(C)c1ccc(NC(=O)c2cccc(CN3CCCN(Cc4ccsc4)CC3)c2)cc1 | 3% | 33% | -4 | 96% (active) | inactive | inactive | inactive | inactive |
| O=C(Nc1cccc(CN2CCN(C(=O)c3cccs3)CC2)c1)c1cccs1 | 91% (active) | -2% | 3 | 95% (active) | inactive | inactive | inactive | inactive |
| O=C(Nc1ccc(C(F)(F)F)cc1)c1ccc(S(=O)(=O)NC2CCN(CC3CCCCC3)CC2)cc1 | 20% | 30% | 1 | 101% (active) | inactive | inactive | inactive | inactive |
| Cc1cccc2[nH]c(-c3ccc(-c4ccc(CN5CCN(C6CCN(C)CC6)CC5)cc4)s3)nc12 | 101% (active) | 97% (active) | -4 | 101% (active) | inactive | inactive | inactive | inactive |
| O=C(Nc1cccc(-c2ccc(-c3nc4ccc(C(F)(F)F)cc4[nH]3)s2)c1)c1ccncc1 | 46% | 79% (active) | -13 | 99% (active) | inactive | inactive | inactive | inactive |
| c1ccc(COc2ccc(COc3ccc(Cn4ccnc4)cc3)cc2)cc1 | 45% | 9% | 0 | 86% (active) | inactive | inactive | inactive | inactive |
| CO/C(=C\C=C\c1cc2cc(Cl)c(Cl)cc2[nH]1)C(=O)NC1C[C@@H](C)N(C)[C@@H](C)C1 (stereo not given in full) | 57% (active) | 64% (active) | 1 | 97% (active) | inactive | inactive | inactive | inactive |
| CC1(C)N=C(N)N=C(N)N1OCCOc1ccc(Cc2ccccc2)cc1 | 26% | 62% (active) | 3 | 94% (active) | inactive | inactive | inactive | inactive |
| CCCCCCCN(Cc1ccc(OC(C)(C)C(=O)OCC)cc1)C(=O)Nc1ccccc1OC(F)(F)F | 68% (active) | -2% | 3 | 95% (active) | inactive | inactive | inactive | inactive |
| Cc1c(CNCCCNc2cc(=O)c3ccccc3[nH]2)sc(C(F)F)c1Br | 29% | 0% | 5 | 98% (active) | inactive | inactive | inactive | inactive |
| O=C(/C=C/c1ccc(Cl)c(Cl)c1)NCCCCCN1CCC(NC(=O)Nc2ccc([N+](=O)[O-])cc2)CC1 | 2% | 20% | 2 | 102% (active) | inactive | inactive | inactive | inactive |
| c1cc(CN2CCCCC2)cc(OCCCNc2ccnc3ccccc23)c1 | 99% (active) | 48% | -1 | 100% (active) | inactive | inactive | inactive | inactive |
| O=C(c1cc(-c2cccs2)[nH]n1)N1CCN(S(=O)(=O)c2ccc(Cl)s2)CC1 | 80% (active) | 20% | 1 | 84% (active) | inactive | inactive | inactive | inactive |
| Cc1ccc(C2CC(c3cccs3)=NN2C(=O)c2ccc(Br)o2)cc1 (stereo not given) | 69% (active) | 11% | 0 | 99% (active) | inactive | inactive | inactive | inactive |
| COc1ccc(CCCON2C(N)=NC(N)=NC2(C)C)cc1 | 94% (active) | 61% (active) | -1 | 95% (active) | inactive | inactive | inactive | inactive |
| Fc1ccc2nc(-c3ccc(-c4ccc(CNCC5CCCO5)cc4)cc3)[nH]c2c1 (stereo not given) | 100% (active) | 26% | -3 | 101% (active) | inactive | inactive | inactive | inactive |
| O=C(NC(c1ccccc1)c1ccc2cccnc2c1O)c1ccccc1 (stereo not given) | 63% (active) | 53% (active) | -4 | 94% (active) | inactive | inactive | inactive | inactive |
| Cc1cc(S(=O)(=O)N2CCCCC(c3ccc(C(F)(F)F)cc3)=N2)c(Cl)cc1Cl | 97% (active) | 17% | 0 | 97% (active) | inactive | inactive | inactive | inactive |
| CN1CCCN(Cc2cccc(-c3cccc(NC(=O)c4ccc(Cl)cc4)c3)c2)CC1 | 44% | 35% | 2 | 100% (active) | inactive | inactive | inactive | inactive |
